# Results filed as inconclusive are left out. Activity calls are given as the source filed them. Rule for the calls: active = hit-call score of the fitted dose curve at least 0.9, where 1 is the maximum; inconclusive = response in the unintended direction; inactive = score below 0.9.
# What was measured:
# [1] = biological target: sheep Cyclooxygenase-2 (Cox2), PTGS2 (gene 443460) (UniProt P79208); test: NVS_ENZ_oCOX2: NovaScreen (NVS) Enzymatic Assay for sheep Cyclooxygenase-2 (Cox2) (AID 2283231)
# Procedure, shortened: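 Enzyme from ovine placenta, cell-free; colorimetric absorbance read 0.66 hour after dosing, loss of signal vs DMSO. Screened in duplicate at 25 uM, then concentration-response up to 50 uM.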
# [2] = biological target: guinea pig Leukotriene D4 Receptor (LTD4), CYSLTR1 (gene 100135514) (UniProt Q2NNR5); test: NVS_GPCR_gLTD4: NovaScreen (NVS) G Protein-Coupled Receptor Assay for guinea pig Leukotriene D4 Receptor (LTD4) (AID 2283248)
# Procedure, shortened: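 Guinea pig lung membrane preparation; bound radioligand measured by filter scintillation after 1 h, loss of signal versus DMSO marking displacement. Compounds tested at 25 uM in duplicate, hits retested to max 50 uM.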
# [3] = biological target: human Vascular Endothelial Growth Factor Receptor 3 (VEGFR3), FLT4 (gene 2324) (UniProt P35916); test: NVS_ENZ_hVEGFR3: NovaScreen (NVS) Enzymatic Assay for human Vascular Endothelial Growth Factor Receptor 3 (VEGFR3) (AID 2283229)
# Procedure, shortened: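 Chemicals first run in duplicate at 25 uM, with actives re-tested in concentration series to a top of 50 uM. Recombinant VEGFR3 activity measured after 1 h via fluorescence with mobility-shift product separation; inhibition fitted relative to DMSO.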
# [4] = biological target: human Vascular Endothelial Growth Factor Receptor 2 (VEGFR2), KDR (gene 3791) (UniProt P35968); test: NVS_ENZ_hVEGFR2: NovaScreen (NVS) Enzymatic Assay for human Vascular Endothelial Growth Factor Receptor 2 (VEGFR2) (AID 2283230)
# Procedure, shortened: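 Cell-free recombinant VEGFR2 kinase, fluorescent substrate with electrophoretic mobility-shift separation; read 1 h after dosing. Screened at 25 uM in duplicate, hits to concentration-response up to 50 uM; loss-of-signal versus DMSO.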
# [5] = biological target: human Adenosine A1 Receptor (AdoRA1), ADORA1 (gene 134) (UniProt P30542); test: NVS_GPCR_hAdoRA1: NovaScreen (NVS) G Protein-Coupled Receptor Assay for human Adenosine A1 Receptor (AdoRA1) (AID 2283254)
# Procedure, shortened: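 Radioligand binding was run on human cortical membranes, cell-free, with filter-based scintillation counting 1 h after dosing. The primary screen was duplicate at 25 uM, followed by concentration series. Signal loss versus DMSO was fitted positive-direction.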
# [6] = biological target: sheep Cyclooxygenase-1 (Cox1), PTGS1 (gene 443551) (UniProt P05979); test: NVS_ENZ_oCOX1: NovaScreen (NVS) Enzymatic Assay for sheep Cyclooxygenase-1 (Cox1) (AID 2283239);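 note: actives reduce cyclooxygenase activity so potencies are for inhibitors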
# Procedure, shortened: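 Tested in duplicate at 25 uM, then in concentration series if active, against seminal vesicle extract from sheep. Enzyme activity was measured colorimetrically at 0.66 hour and normalised to DMSO.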
# [7] = biological target: Adenosine receptor A1 (Bos taurus) (UniProt P28190); test: NVS_GPCR_bAdoR_NonSelective: NovaScreen (NVS) G Protein-Coupled Receptor Assay for bovine Adenosine Receptor (AdoR), Non-selective Binding (AID 2283244)
# Procedure, shortened: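 Cell-free binding with membranes from bovine striatum: radioligand displaced by test chemical, read after 1 h by filtration and scintillation. Single-point 25 uM duplicate primary, 50 uM top concentration in follow-up curves, DMSO baseline.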
# [8] = biological target: rabbit Imidazoline 2 Central (I2C), CKB (gene 100009085) (UniProt P00567); test: NVS_ENZ_rabI2C: NovaScreen (NVS) Enzymatic Assay for rabbit Imidazoline 2 Central (I2C) (AID 2283228)
# Procedure, shortened: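 Rabbit brain membranes, cell-free; readout by filter-based scintillation counting 1.5 hours after dosing, loss of signal vs DMSO. Initial duplicate test at 25 uM, then concentration-response with 50 uM top concentration.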
# [9] = NVS_GPCR_bNPY_NonSelective: NovaScreen (NVS) G Protein-Coupled Receptor Assay for bovine Neuropeptide Y (NPY) Receptor, Non-selective Binding (AID 2283245)
# Procedure, shortened: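 Displacement of radioligand from bovine hippocampal membrane receptors, read by filtration and scintillation counting after 1 hour. Concentration-response to a top of 50 uM followed a 25 uM duplicate primary screen. Loss of signal versus DMSO.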
# [10] = biological target: human Serotonin, 5-Hydroxytryptamine Receptor 5A (5HT5A), HTR5A (gene 3361) (UniProt P47898); test: NVS_GPCR_h5HT5A: NovaScreen (NVS) G Protein-Coupled Receptor Assay for human Serotonin, 5-Hydroxytryptamine Receptor 5A (5HT5A) (AID 2283251)
# Procedure, shortened: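 Membranes from HEK293 cells, radioligand binding read by filtration and scintillation after 1 h. Single-concentration duplicate testing at 25 uM, then concentration-response for actives; positive-direction fitting relative to DMSO.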
# [11] = biological target: human Serotonin, 5-Hydroxytryptamine Receptor 6 (5HT6), HTR6 (gene 3362) (UniProt P50406); test: NVS_GPCR_h5HT6: NovaScreen (NVS) G Protein-Coupled Receptor Assay for human Serotonin, 5-Hydroxytryptamine Receptor 6 (5HT6) (AID 2283253)
# Procedure, shortened: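 Filter scintillation counting of radioligand displacement from HEK293-expressed 5HT6, 1 hour post-dose, with loss of signal relative to DMSO. Single 25 uM duplicates first, with concentration series for confirmation.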
# [12] = biological target: human Serotonin, 5-Hydroxytryptamine Receptor 7 (5HT7), HTR7 (gene 3363) (UniProt P34969); test: NVS_GPCR_h5HT7: NovaScreen (NVS) G Protein-Coupled Receptor Assay for human Serotonin, 5-Hydroxytryptamine Receptor 7 (5HT7) (AID 2283255);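 note: hits reduce specific radioligand binding relative to DMSO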
# Procedure, shortened: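 Filter-bound radioactivity counted after 1 h, with loss of specific radioligand binding fitted against DMSO. Membrane protein came from CHO cells expressing human 5HT7. Chemicals were tested first at 25 uM in duplicate, then in concentration series if active.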
# [13] = biological target: guinea pig Opioid, Kappa 1 Receptor (OpiateK), OPRK1 (gene 100135587) (UniProt P41144); test: NVS_GPCR_gOpiateK: NovaScreen (NVS) G Protein-Coupled Receptor Assay for guinea pig Opioid, Kappa 1 Receptor (OpiateK) (AID 2283252);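 note: radioligand displacement from kappa opioid receptor in guinea pig cerebellar membranes; active means reduced radioligand binding relative to DMSO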
# Procedure, shortened: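 Cell-free tissue prep: guinea pig cerebellar membranes, radioligand displacement, 2 h incubation. Readout: filtration plus scintillation counting. Primary single-point 25 uM duplicate; actives retested in concentration series; DMSO negative control.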
# [14] = biological target: bovine Dopamine Receptor (DR), Non-selective Binding, DRD1 (gene 281125) (UniProt Q95136); test: NVS_GPCR_bDR_NonSelective: NovaScreen (NVS) G Protein-Coupled Receptor Assay for bovine Dopamine Receptor (DR), Non-selective Binding (AID 2283241)
# Procedure, shortened: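 Filter-based radioligand binding with bovine striatal membrane, incubated 1 h; DMSO as negative baseline. Initial duplicate single-point test at 25 uM preceded concentration series for actives.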
# [15] = tested on: bovine Histamine 1 Receptor (H1), gene 281231; test: NVS_GPCR_bH1: NovaScreen (NVS) G Protein-Coupled Receptor Assay for bovine Histamine 1 Receptor (H1) (AID 2283246)
# Procedure, shortened: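 Hits from a 25 uM duplicate primary screen were retested in concentration series (top 50 uM); binding measured as scintillation-counted displacement of radioligand from bovine cerebellar membranes after 1 h, normalised to DMSO.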
# [16] = tested on: guinea pig Muscarinic, Peripheral (Mperiperal) Receptor, Non-selective Binding, gene 100379235; test: NVS_GPCR_gMPeripheral_NonSelective: NovaScreen (NVS) G Protein-Coupled Receptor Assay for guinea pig Muscarinic, Peripheral (Mperiperal) Receptor, Non-selective Binding (AID 2283250)
# Procedure, shortened: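 Screened in duplicate at 25 uM, hits retested in concentration series to 50 uM max, using bladder membrane radioligand displacement from guinea pig. Filtration and scintillation counting 1 h post-dose, fitted relative to DMSO.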
# [17] = biological target: human Adenosine A2a Receptor (AdoRA2a), ADORA2A (gene 135) (UniProt P29274); test: NVS_GPCR_hAdoRA2a: NovaScreen (NVS) G Protein-Coupled Receptor Assay for human Adenosine A2a Receptor (AdoRA2a) (AID 2283256)
# Procedure, shortened: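 Compounds screened in duplicate at 25 uM, with actives followed up in concentration series, for displacement of a radioligand from HEK293-derived receptor protein. Bound counts read by filter scintillation at 1.5 hours, DMSO as baseline.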
# sheep Cyclooxygenase-2 (Cox2), PTGS2 (gene 443460), sequence (P79208 whole entry, looked up): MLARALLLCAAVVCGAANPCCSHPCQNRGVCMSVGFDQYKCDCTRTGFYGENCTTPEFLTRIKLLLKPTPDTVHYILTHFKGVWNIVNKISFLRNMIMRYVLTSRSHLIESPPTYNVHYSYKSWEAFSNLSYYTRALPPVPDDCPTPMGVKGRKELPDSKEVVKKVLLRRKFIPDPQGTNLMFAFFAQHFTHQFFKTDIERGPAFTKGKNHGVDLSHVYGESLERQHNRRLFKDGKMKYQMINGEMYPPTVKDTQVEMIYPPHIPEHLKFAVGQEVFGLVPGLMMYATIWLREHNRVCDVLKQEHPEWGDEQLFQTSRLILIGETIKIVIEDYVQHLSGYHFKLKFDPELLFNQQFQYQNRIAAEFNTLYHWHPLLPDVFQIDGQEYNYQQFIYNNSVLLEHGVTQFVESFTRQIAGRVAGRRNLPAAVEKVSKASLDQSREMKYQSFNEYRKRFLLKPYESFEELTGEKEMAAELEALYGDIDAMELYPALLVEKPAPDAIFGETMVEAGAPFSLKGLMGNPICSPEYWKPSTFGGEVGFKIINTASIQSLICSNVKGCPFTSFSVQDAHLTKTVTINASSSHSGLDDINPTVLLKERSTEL
# human Adenosine A1 Receptor (AdoRA1), ADORA1 (gene 134), sequence (P30542 whole entry, looked up): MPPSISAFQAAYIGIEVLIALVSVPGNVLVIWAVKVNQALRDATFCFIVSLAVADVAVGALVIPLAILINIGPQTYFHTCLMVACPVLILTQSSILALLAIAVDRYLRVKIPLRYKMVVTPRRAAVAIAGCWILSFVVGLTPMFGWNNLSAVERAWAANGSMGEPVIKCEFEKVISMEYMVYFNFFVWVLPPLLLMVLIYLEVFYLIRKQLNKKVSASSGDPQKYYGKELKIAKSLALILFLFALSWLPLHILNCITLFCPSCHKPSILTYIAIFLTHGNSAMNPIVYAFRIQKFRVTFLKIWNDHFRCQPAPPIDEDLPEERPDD
# sheep Cyclooxygenase-1 (Cox1), PTGS1 (gene 443551), sequence (P05979 whole entry, looked up): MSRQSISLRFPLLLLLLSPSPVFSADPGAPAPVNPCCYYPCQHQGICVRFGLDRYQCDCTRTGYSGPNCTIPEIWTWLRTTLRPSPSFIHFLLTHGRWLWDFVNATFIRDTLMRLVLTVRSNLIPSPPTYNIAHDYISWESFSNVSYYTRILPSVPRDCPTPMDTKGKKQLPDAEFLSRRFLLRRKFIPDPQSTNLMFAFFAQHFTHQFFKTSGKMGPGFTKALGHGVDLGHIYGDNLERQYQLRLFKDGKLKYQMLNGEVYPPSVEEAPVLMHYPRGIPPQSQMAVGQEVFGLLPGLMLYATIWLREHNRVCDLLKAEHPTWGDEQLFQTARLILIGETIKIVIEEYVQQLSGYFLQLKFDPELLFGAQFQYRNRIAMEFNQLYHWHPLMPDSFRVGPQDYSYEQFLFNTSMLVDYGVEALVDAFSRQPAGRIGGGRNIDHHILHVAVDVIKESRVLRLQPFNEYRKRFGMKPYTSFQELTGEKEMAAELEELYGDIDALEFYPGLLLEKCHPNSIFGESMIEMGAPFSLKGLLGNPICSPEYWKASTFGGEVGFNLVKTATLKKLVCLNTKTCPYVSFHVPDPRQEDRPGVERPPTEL
# rabbit Imidazoline 2 Central (I2C), CKB (gene 100009085), sequence (P00567 whole entry, looked up): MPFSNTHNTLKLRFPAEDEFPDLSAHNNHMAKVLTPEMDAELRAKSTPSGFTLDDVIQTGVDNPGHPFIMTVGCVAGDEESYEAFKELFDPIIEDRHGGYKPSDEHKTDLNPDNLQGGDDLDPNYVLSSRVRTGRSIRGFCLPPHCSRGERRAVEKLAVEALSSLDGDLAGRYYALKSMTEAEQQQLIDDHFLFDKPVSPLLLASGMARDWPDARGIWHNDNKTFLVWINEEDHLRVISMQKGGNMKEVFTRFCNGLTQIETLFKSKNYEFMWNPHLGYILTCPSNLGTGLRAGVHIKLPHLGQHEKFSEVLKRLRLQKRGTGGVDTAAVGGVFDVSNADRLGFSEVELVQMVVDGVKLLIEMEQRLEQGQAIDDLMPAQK
# guinea pig Leukotriene D4 Receptor (LTD4), CYSLTR1 (gene 100135514), sequence (Q2NNR5 whole entry, looked up): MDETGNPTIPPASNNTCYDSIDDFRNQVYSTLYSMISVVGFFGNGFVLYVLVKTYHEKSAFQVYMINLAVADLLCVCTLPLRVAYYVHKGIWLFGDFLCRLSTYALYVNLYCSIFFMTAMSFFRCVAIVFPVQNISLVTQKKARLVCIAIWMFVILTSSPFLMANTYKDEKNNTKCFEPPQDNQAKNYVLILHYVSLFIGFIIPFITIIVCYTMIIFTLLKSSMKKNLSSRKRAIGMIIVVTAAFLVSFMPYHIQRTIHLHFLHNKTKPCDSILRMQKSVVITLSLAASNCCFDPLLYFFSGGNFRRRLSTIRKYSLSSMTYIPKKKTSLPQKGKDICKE
# human Serotonin, 5-Hydroxytryptamine Receptor 6 (5HT6), HTR6 (gene 3362), sequence (P50406 whole entry, looked up): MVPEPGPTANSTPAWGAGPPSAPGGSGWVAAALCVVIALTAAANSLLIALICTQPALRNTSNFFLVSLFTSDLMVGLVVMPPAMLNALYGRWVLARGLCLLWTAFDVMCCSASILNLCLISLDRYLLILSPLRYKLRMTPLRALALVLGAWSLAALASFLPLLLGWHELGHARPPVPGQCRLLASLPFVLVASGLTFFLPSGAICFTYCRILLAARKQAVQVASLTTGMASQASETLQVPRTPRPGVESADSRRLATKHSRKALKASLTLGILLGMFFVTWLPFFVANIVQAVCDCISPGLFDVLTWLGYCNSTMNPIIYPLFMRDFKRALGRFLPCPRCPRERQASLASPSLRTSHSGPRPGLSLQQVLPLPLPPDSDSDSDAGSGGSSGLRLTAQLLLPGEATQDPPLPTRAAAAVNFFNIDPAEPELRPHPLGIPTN
# human Serotonin, 5-Hydroxytryptamine Receptor 5A (5HT5A), HTR5A (gene 3361), sequence (P47898 whole entry, looked up): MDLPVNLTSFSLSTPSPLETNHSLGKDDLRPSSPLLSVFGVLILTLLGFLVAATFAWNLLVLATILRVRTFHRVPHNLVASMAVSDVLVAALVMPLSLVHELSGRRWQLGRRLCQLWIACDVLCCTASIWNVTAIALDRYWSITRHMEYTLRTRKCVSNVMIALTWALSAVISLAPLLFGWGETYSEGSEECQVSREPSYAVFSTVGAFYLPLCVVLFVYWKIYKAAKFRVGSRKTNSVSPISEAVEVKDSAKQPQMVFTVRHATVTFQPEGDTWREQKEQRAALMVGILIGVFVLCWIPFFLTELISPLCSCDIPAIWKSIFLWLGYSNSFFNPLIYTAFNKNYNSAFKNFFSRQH
# human Vascular Endothelial Growth Factor Receptor 2 (VEGFR2), KDR (gene 3791), sequence (P35968 whole entry, looked up): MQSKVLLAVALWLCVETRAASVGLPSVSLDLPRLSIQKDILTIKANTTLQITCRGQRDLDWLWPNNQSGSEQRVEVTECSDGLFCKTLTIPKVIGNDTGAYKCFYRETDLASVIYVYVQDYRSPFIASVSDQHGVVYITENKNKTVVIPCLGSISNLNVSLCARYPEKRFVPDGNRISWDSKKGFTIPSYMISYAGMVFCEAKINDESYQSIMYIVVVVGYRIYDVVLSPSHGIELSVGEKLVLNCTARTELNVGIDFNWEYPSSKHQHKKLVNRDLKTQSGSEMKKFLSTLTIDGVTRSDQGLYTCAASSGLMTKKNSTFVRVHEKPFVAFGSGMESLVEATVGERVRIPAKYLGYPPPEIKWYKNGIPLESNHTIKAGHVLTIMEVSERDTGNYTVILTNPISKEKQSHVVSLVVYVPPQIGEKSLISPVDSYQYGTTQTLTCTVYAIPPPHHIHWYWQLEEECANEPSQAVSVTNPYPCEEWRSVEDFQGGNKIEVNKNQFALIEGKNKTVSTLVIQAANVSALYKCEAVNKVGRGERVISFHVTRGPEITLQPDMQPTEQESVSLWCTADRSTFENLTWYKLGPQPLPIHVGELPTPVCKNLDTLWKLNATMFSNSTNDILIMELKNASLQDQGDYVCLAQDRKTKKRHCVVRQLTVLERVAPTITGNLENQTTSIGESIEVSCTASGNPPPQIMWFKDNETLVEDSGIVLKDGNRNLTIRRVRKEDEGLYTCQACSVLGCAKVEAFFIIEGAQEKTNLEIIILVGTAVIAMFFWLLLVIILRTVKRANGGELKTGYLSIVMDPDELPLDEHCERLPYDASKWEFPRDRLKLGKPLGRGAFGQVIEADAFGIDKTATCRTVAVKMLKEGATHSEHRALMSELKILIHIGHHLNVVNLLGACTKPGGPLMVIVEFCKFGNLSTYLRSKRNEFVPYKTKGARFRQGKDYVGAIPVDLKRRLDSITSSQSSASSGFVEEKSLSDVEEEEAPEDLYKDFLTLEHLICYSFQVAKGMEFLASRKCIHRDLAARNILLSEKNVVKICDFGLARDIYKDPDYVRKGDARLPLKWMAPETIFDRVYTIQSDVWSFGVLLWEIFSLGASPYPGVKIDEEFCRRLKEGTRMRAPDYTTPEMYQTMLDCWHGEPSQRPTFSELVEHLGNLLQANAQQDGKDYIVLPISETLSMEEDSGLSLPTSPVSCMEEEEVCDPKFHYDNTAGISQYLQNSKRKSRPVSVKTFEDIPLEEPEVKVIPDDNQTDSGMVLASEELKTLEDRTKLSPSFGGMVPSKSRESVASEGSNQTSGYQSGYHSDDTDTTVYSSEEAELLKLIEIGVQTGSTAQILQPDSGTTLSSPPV
# Adenosine receptor A1 (Bos taurus), sequence (P28190 whole entry, looked up): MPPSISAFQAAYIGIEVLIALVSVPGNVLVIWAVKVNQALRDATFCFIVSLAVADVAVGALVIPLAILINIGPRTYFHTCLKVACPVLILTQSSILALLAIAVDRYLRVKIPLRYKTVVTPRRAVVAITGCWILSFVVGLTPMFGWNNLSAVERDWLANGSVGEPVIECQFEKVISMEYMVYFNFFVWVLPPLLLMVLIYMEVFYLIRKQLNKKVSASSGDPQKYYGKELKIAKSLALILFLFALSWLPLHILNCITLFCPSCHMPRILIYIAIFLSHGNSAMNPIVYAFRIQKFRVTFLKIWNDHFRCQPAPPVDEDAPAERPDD
smiles,measurement,setting,value
CC(=O)Nc1ccc(O)cc1,outcome,[1],inactive
CCCCCCCCCCCCCCCC(=O)OC,outcome,[2],inactive
OCC(CO)(CBr)CBr,AC50,[1],16.7 µM (active)
Cc1[nH]nc2c1N=C(c1ccccc1Cl)c1cc([N+](=O)[O-])ccc1N2,AC50,[3],0.00229 µM (active)
same,AC50,[4],0.00463 µM (active)
same,outcome,[5],inactive
Cc1ccc(C(=O)c2ccccc2)cc1,AC50,[6],15.5 µM (active)
O=C(c1ccccc1)c1ccccc1,outcome,[7],inactive
CCCCc1oc2ccccc2c1C(=O)c1cc(I)c(OCCN(CC)CC)c(I)c1,outcome,[8],inactive
same,outcome,[4],inactive
same,outcome,[9],inactive
same,AC50,[10],13.7 µM (active)
same,AC50,[11],7.27 µM (active)
same,outcome,[5],inactive
same,AC50,[12],6.72 µM (active)
CCCCCCCCCCCCCCCCCC[N+](C)(C)Cc1ccccc1,outcome,[6],inactive
O=C1OC2(c3ccccc31)c1cc(I)c(O)c(I)c1Oc1c2cc(I)c(O)c1I,outcome,[13],inactive
same,AC50,[5],6.25 µM (active)
O=C(CCCN1CCC(O)(c2ccc(Cl)cc2)CC1)c1ccc(F)cc1,AC50,[8],14.4 µM (active)
same,AC50,[14],0.0124 µM (active)
same,AC50,[15],10.5 µM (active)
same,AC50,[16],5.15 µM (active)
same,outcome,[10],inactive
CN(Cc1cnc2nc(N)nc(N)c2n1)c1ccc(C(=O)N[C@@H](CCC(=O)O)C(=O)O)cc1,AC50,[6],1.98 µM (active)
same,outcome,[11],inactive
same,outcome,[5],inactive
same,AC50,[17],9.68 µM (active)
CCCCC=O,outcome,[1],inactive
CC(C)(C)c1ccc(O)c(O)c1,outcome,[2],inactive
CNNCc1ccc(C(=O)NC(C)C)cc1,AC50,[6],25 µM (active)
